This is part of a sample that, as a whole, favours compounds with a hit. Of some 83,000 tested, about 20% had one in any assay.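 Treatment: one concentration, 48 hours, 96-well format. Scoring: percent growth, with anything below 10 considered active.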 A number with no mark means an inactive call. Calls of active or inactive are those of the source.
Key:
Experiment in all cases: NCI-60 one-dose screen, 48 h (100 = growth as untreated, 0 = no growth, -100 = all killed)
Conditions in all cases: 10 µM unless noted
HCT-15 colon = test system: HCT-15 colon
HT29 colon = test system: HT29 colon
SNB-75 CNS = test system: SNB-75 CNS
SNB-19 CNS = test system: SNB-19 CNS
U251 CNS = test system: U251 CNS
PC-3 prostate = test system: PC-3 prostate
SK-MEL-5 melanoma = test system: SK-MEL-5 melanoma
UACC-62 melanoma = test system: UACC-62 melanoma
LOX IMVI melanoma = test system: LOX IMVI melanoma
SK-MEL-28 melanoma = test system: SK-MEL-28 melanoma

SMILES	growth (HCT-15 colon)	growth (HT29 colon)	growth (SNB-75 CNS)	growth (SNB-19 CNS)	growth (U251 CNS)	growth (PC-3 prostate)	growth (SK-MEL-5 melanoma)	growth (UACC-62 melanoma)	growth (LOX IMVI melanoma)	growth (SK-MEL-28 melanoma)
COc1ccc(-c2[nH]c3ccc(OC)cc3c2C=C(C#N)C#N)cc1	38.6%	15%	21.3%	76.2%	35.7%	21.7%	15.5%	33.1%	63%	54.2%
Cc1cccc2nc3c(n12)C(=O)C(=O)c1ccccc1-3	40.8%	78%	136%	61.3%	43%	40.2%	30.2%	-57.4% (active)	6.44% (active)	85.7%
O=C1[C@@H](OS(=O)(=O)CC(F)(F)F)[C@H](c2ccc(F)cn2)N1c1cc2c3ccccc3ccc2c2ccccc12	61.9%	64.1%	83.4%	77.9%	69.2%	62.8%	67.2%	58.3%	70.3%	79.7%
Cc1cc(Cl)cc(CN(Cc2ccccc2)Cc2c(O)ccc3ccccc23)c1O	108%	98.5%	94.5%	99.9%	98.5%	88.5%	95.1%	89.3%	90.2%	113%
CC(C)(C#N)c1cc(F)cc(C(=O)Nc2cc(Nc3ncccc3-c3ncnc4nc[nH]c34)ccc2F)c1	37.8%	10.1%	78.7%	58%	40.7%	54.2%	20.3%	9.35% (active)	-23.6% (active)	18.5%
Cc1nc2sc(C(=O)Nc3cccc(Cl)c3C)c(N)c2cc1C(C)O (stereo not given)	16.4%	1.68% (active)	13.9%	22.4%	17.7%	13.3%	9.62% (active)	30.7%	29.9%	62.1%
CC(=O)Oc1ccc(O)cc1	104%	87.3%	91.1%	96.2%	101%	87.1%	96.7%	86.6%	94.4%	104%
O=c1c2ccccc2oc2ccc(OCCCCCCN3CCCCCC3)cc12	7.65% (active)	8.09% (active)	88.7%	58.3%	38.9%	34%	-36.7% (active)	-53.4% (active)	19.1%	38.5%
CC(C)CSc1nc(Nc2ccccc2)c(C#N)c(-c2ccc(F)cc2)n1	67.4%	50.7%	-16.2% (active)	5.61% (active)	-32.5% (active)	47.7%	80.5%	70.9%	4.45% (active)	84.5%
Cc1nc2sc(C(=O)Nc3cccc4ccccc34)c(N)c2cc1C(C)O (stereo not given)	14.4%	4.82% (active)	29%	34%	25.4%	30.7%	8.93% (active)	36%	26.9%	66.9%
NS(=O)(=O)c1ccc(-n2nc(-c3ccccc3)ccc2=O)cc1	108%	112%	114%	101%	99.2%	96.2%	109%	89.6%	104%	104%
O=[N+]([O-])c1ccc(Oc2ccc(-c3ccccc3)cc2)cc1	81.8%	76.6%	93.5%	94%	88.5%	75.8%	88.2%	63%	96.3%	105%
NCCN1CCNCC1	100%	98.4%	92.2%	95.9%	102%	92%	109%	98.1%	101%	109%
CC1CCN(CCCCCOc2ccc3oc4cc(Cl)ccc4c(=O)c3c2)CC1	-16.9% (active)	5.89% (active)	74.7%	80.9%	54.3%	64.3%	-72.2% (active)	-51% (active)	-25.6% (active)	57.5%
O=C(Nc1ccc2ncnc(Nc3ccc(F)c(Cl)c3)c2c1)c1ccccc1	52.1%	79%	28.5%	76.8%	42.8%	72.7%	86.5%	92.2%	63.9%	97.5%
NC(=N\N=C\c1ccccc1O)/C(N)=N/N=C/c1ccccc1O	66%	73.8%	84.4%	84.4%	82.7%	56.1%	84.6%	68.9%	48.6%	90.5%
COc1ccc([C@H]2[C@@H](F)C(=O)N2c2cc(OC)c(OC)c(OC)c2)cc1F	13.6%	3.73% (active)	50.9%	34.1%	11.9%	23.1%	-31.5% (active)	53.4%	24%	57.7%
CN1CCN(C(=O)[C@@]2(C)CC[C@]3(C)CC[C@]4(C)C(=CC[C@@H]5[C@@]6(C)CC[C@H](OC(=O)c7cccnc7)C(C)(C)[C@@H]6CC[C@]54C)[C@@H]3C2)CC1	-46.9% (active)	8.46% (active)	90.4%	19.8%	-69.8% (active)	46.8%	64.4%	82.1%	-26.4% (active)	76.7%
COc1ccc2[nH]c(-c3ccccc3)c(C=C(C#N)C#N)c2c1	36.3%	17.2%	-5.72% (active)	73.2%	35.2%	13.2%	8.94% (active)	22.1%	42.6%	44%
O=C(O)COc1ccc2c(=O)c3sc4c(=O)c5ccccc5c(=O)c4c3c(=O)c2c1	-75% (active)	-37.4% (active)	-42% (active)	0.0814% (active)	29.8%	54%	-99.6% (active)	-91.4% (active)	-37.6% (active)	-16.2% (active)
CCCCn1c2cc(OCc3cn(-c4ccc(Cl)cc4)nn3)ccc2c2ccnc(C)c21	17.7%	6.28% (active)	32.8%	56.8%	21.8%	44.7%	38.9%	33%	20.1%	67.9%
CS(=O)(=O)O[C@@H]1C(=O)N(c2cc3c4ccccc4ccc3c3ccccc23)[C@H]1c1ccc(F)cn1	29.1%	3.71% (active)	-0.245% (active)	38.3%	29.5%	34.7%	13.6%	34%	34.2%	68.6%
COc1ccc2oc(=O)cc(-c3c(C#N)c(N)n4nc(N)c(C#N)c4c3C#N)c2c1	102%	90.7%	116%	112%	101%	104%	99%	107%	95%	107%
COc1ccc(C(C)c2cc(OC)c(OC)c(OC)c2)cc1 (stereo not given)	18%	4.2% (active)	38.2%	34.1%	18%	24.5%	-31.5% (active)	28.1%	26.1%	61.1%
CCN1CCN(c2ccc(NC(=O)Nc3nc4ccc(-c5ccccc5OC)cc4s3)cc2)CC1	-83.2% (active)	-92% (active)	-19.8% (active)	-82.8% (active)	-87% (active)	-83.8% (active)	-98.8% (active)	-85.3% (active)	-86.4% (active)	-79.3% (active)
CCCCC(=O)Nc1c(C(=O)Nc2ccccc2)sc2nc3c(cc12)C(OC(=O)CCCC)CCC3 (stereo not given)	81.3%	79.4%	89.3%	97.2%	79.8%	90.7%	84.5%	87.6%	85.1%	110%
Cc1cc(C)nc(NS(=O)(=O)c2ccc(Nc3ccc4c5c(n(CCCN(C)C)c(=O)c4c3)-c3ccccc3C5=O)cc2)n1	90.3%	74.8%	79.5%	91%	75.3%	86.3%	85.6%	93.3%	72.6%	117%

From PubChem BioAssay (NCI)
